HSF-1 act: HSF-1 activators, primary screen, NIH3T3-HGL cells, MG132 stress, luminescence, single point; NIH3T3-HGL HSF-1 luciferase reporter, 8 h; 100% = twice DMSO control signal; activation, % at 9 µM; 300,000 tested, 1.7% active;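 active = mean replicate activation of at least 50% with a set share of replicates each reaching 50%; inconclusive = only one of those two conditions met; inactive = mean below 50% and too few replicates reaching it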
esBAF inh: Bmi1 luciferase reporter increase in mESCs, primary screen, esBAF inhibitor project, mouse ES cells, Bmi1 luciferase knock-in, single point | 350,000 tested, 2% active | 24 h; 100% = twice the neutral-well signal | AID 602393, 2012 | reporter increase, % at 12.5 µM; in the data active = activation above about 40%; inconclusive = no clear call, values can overlap the other calls;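 note: a rise in the Bmi1 reporter signal indicates esBAF inhibition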
MITF act: activators of MITF-driven TRPM1 promoter reporter, primary screen, cell-based, SK-MEL-5, luciferase, single point; SK-MEL-5 TRPM1-promoter luciferase, 24 h; % of positive control, neutral wells = 0; activation, % at 12.5 µM; 300,000 tested, 0.75% active;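 active = mean activation of at least 80% with every replicate also reaching 80%; inconclusive = mean reaches 80% but some replicate falls short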
Wnt act: Wnt/beta-catenin pathway activators, primary screen, cell-based, plate reader, single point; Wnt/beta-catenin reporter cell assay, activator; activation, % at 9.35 µM; 300,000 tested, 1.2% active; AID 743398, 2014; in the data active = activation above about 30%, passing the limit was not always enough; inconclusive = no clear call, values can overlap the other calls
HSF1 inh: HSF1 inhibitors in luciferase reporter cells, primary screen, cell-based, NIH3T3, luminescence. activity change, negative = inhibition, % at 7.5 µM (by protocol). 300,000 tested, 0.77% active. AID 2098, 2009. NIH3T3-HGL HSE-luciferase, MG132-induced, luminescence 8 h; stronger effect = lower value;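 active = more than half of replicate wells show activity change below -50%, luminescence cut by over half; inconclusive = some wells, but at most half, below -50%; inactive = no replicate well below -50%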;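 note: luciferase reports HSF-1 transcriptional activity via heat shock element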
Large screens that a line does not name were inactive. Rows were chosen to be rich in hits. Some 3.9% of all compounds tested hit in one or more screens of this group.

CC=Cc1ccc2n(c1=O)C[C@H]1[C@H](CO)[C@@H](C(=O)N3CCCCC3)[C@@H]2N1C(=O)C1CC1 (mixture of isomers)	none (no result: HSF-1 act, MITF act, Wnt act, HSF1 inh)
CC(=O)Oc1ccc(-c2csc(Nc3ccccn3)n2)cc1	Wnt act 61 (no result: HSF-1 act, MITF act, HSF1 inh)
CCOC(=O)c1c(C)[nH]c2c1cc(O)c1ccccc12	esBAF inh 62
COC(=O)c1ccc(N=Nc2ccccc2)cc1	esBAF inh 76
COc1ccc(C(=O)Nc2ccc(Cl)c(Cl)c2)c(OC)n1	HSF-1 act inconclusive, esBAF inh 66
Oc1ccc(F)c2cccnc12	none
C[C@@H]1CN([C@@H](C)CO)C(=O)c2cc(NC(=O)C3CCCCC3)ccc2O[C@@H]1CN(C)Cc1ccc(C(=O)Nc2ccccc2N)cc1	none (no result: HSF-1 act, MITF act, Wnt act, HSF1 inh)
COc1cccc(C(=O)Nc2ccc(C(=O)c3ccccc3)cc2)c1	esBAF inh 42 (no result: MITF act)
COCCn1c(SCC(=O)Nc2ccc3c(c2)OCCO3)nc2c(c1=O)SC(C)C2 (stereo unspecified)	esBAF inh 47 (no result: HSF-1 act, HSF1 inh)
COC(=O)C1=C(C)N(Cc2ccco2)C(=O)C1	HSF1 inh -60 (no result: Wnt act)
O=C(/C(=C/c1ccc(Cl)cc1)c1nc2ccccc2[nH]1)c1ccccc1	HSF-1 act 184, Wnt act 84
Cc1ccc(C)c(NC(=O)c2cc(-c3ccccc3O)n[nH]2)c1	esBAF inh 65.1
Cc1cccc(CCNc2nc3ccc(C)cc3n3cnnc23)c1	esBAF inh 46
FC(F)Oc1ccc(C2N=C(c3ccccc3)NO2)cc1 (stereo unspecified)	MITF act 117, Wnt act 34 (no result: esBAF inh)
COc1ccccc1-c1cccc(-c2nc(C(=O)N3CCCCC3)cc3c2[C@@H](CCO)N([S@](=O)C(C)(C)C)C3)c1	none (no result: HSF-1 act, MITF act, Wnt act, HSF1 inh)
O=C(/C=C/c1ccccc1Cl)Nc1cccc(S(=O)(=O)NC2=NCCCCC2)c1	none (no result: esBAF inh)
Cc1oc2ccc(OCc3c(F)cccc3Cl)cc2c1C(=O)O	HSF1 inh -57 (no result: esBAF inh)
COc1c(C)cccc1C(=O)Nc1ccc(N2CCN(S(C)(=O)=O)CC2)cc1	esBAF inh inconclusive (no result: MITF act)
Oc1[nH]c2ccccc2c1N=Nc1ccccc1	esBAF inh 52
Cc1noc(C)c1S(=O)(=O)Nc1ccc2c(c1)C(=O)N([C@@H](C)CO)C[C@@H](C)[C@H](CN(C)C(=O)NC1CCCCC1)OCCCC[C@@H](C)O2	none (no result: HSF-1 act, MITF act, Wnt act, HSF1 inh)
CN1C[C@@H]2[C@H](c3ccccc31)[C@@H](CO)N2S(=O)(=O)c1ccccc1	none (no result: HSF-1 act, MITF act, Wnt act, HSF1 inh)
C[C@@H]1CCCCO[C@@H](CN(C)S(=O)(=O)c2ccccc2)[C@H](C)CN([C@H](C)CO)C(=O)c2cc(NC(=O)Cc3ccccc3)ccc2O1	none (no result: HSF-1 act, MITF act, Wnt act, HSF1 inh)
COc1ccc(S(=O)(=O)N(C)C[C@H]2OCCCC[C@H](C)Oc3ccc(NC(=O)CCCN(C)C)cc3C(=O)N([C@@H](C)CO)C[C@H]2C)cc1	none (no result: HSF-1 act, MITF act, Wnt act, HSF1 inh)
Cc1ccc(C(=O)c2coc3c2C(=O)C(=O)c2ccccc2-3)cc1	esBAF inh 42 (no result: Wnt act)
COc1ccc(C2N=C(c3ccccc3)NO2)cc1OC (stereo unspecified)	esBAF inh 52
CSc1ccc(/C=C/C(=O)c2ccc(NC(=O)C(C)C)cc2)cc1	none (no result: esBAF inh, Wnt act)
COC(=O)c1cccc(NC(=O)CN2CCN(Cc3ccccc3)CC2)c1	HSF1 inh -62 (no result: Wnt act)
Cc1ccc(/C=C2\CCC(C3CCCC3)C2=O)cc1 (stereo unspecified)	none (no result: esBAF inh)
CSc1ccc(/C=C/C(=O)c2c(O)cc(C)oc2=O)cc1	esBAF inh 54.3
O=C(NCc1ccco1)c1sc2cc(F)ccc2c1Cl	esBAF inh 53
COc1ccc2cc3cc(C(=O)N4CCCCCC4)oc3nc2c1	none (no result: Wnt act)
O=C(c1ccc2c(c1)OCO2)N1CCN(c2ccccc2)CC1	none
COc1cccc(N/C(N)=N/c2nc(CSc3ccccn3)cc(=O)[nH]2)c1	none (no result: esBAF inh, MITF act, Wnt act)
CCC(=O)N1CCc2cc(S(=O)(=O)NCCC(=O)Nc3cc(C)cc(C)c3)ccc21	none (no result: MITF act, Wnt act)
CCC(C(=O)NC(C)(C)C)N(Cc1ccc(F)cc1)C(=O)c1snc(C(N)=O)c1N (stereo unspecified)	HSF1 inh -67 (no result: MITF act)
CC1CCN(c2ccc(NC(=O)c3ccc([N+](=O)[O-])o3)cc2)CC1	HSF-1 act 98 (no result: esBAF inh)
COC(=O)c1ccc(COc2ccccc2/C=C(\C#N)C(=O)Nc2c(C)cccc2C)cc1	HSF-1 act 148 (no result: esBAF inh)
CCC(=O)Nc1ccc2nc(C3CC3)n(Cc3ccc(C(C)(C)C)cc3)c(=O)c2c1	HSF1 inh -59
Cc1cc(NC(=O)COc2ccccc2C)no1	MITF act 95 (no result: esBAF inh)
CCOC(=O)CSc1cc(C)c(C#N)c2nc3ccccc3n12	HSF-1 act 58
O=C(NC(=O)c1ccccc1)Nc1ccccc1	Wnt act 36
COc1ccc(Nc2nc(N)c3ccccc3n2)c(OC)c1	MITF act 89
CC(=O)C(=Cc1ccc(C(=O)O)cc1)C(C)=O	HSF-1 act inconclusive (no result: esBAF inh)
COc1cccc(/C=C/C(=O)NNC(=O)c2ccccc2)c1OC	Wnt act 34 (no result: HSF-1 act, esBAF inh, HSF1 inh)
COc1cc(NC(=O)c2ccccc2)cc(OC)c1	esBAF inh 65
O=C(Nc1ccc2nc(C3CC3)n(Cc3ccc(F)cc3)c(=O)c2c1)c1ccco1	none (no result: MITF act, Wnt act)
O=C1C(=Cc2ccco2)CCC1=Cc1ccco1	none (no result: HSF-1 act, HSF1 inh)
COc1cccc(C(=O)Nc2ccc(C(=O)O)cc2)c1	none (no result: Wnt act)
COc1ccc(/C=C2\CCC(C3CCCC3)C2=O)cc1OC (stereo unspecified)	Wnt act 33.5
O=C(C[C@H]1C=C[C@H](NC(=O)C2CC2)[C@H](CO)O1)NCCCN1CCOCC1	none (no result: HSF-1 act, MITF act, Wnt act, HSF1 inh)
O=C(Nc1ccccc1F)N[C@H]1CC[C@H](CCNC(=O)C2CC2)O[C@@H]1CO	none (no result: HSF-1 act, MITF act, Wnt act, HSF1 inh)
CC(=O)Nc1ccc(NC(=O)c2cc(-c3ccc(F)cc3C)n[nH]2)cc1	esBAF inh 61.3 (no result: HSF-1 act, MITF act, HSF1 inh)
O=C(N[C@H]1CC[C@H](CCNC(=O)C2CCCC2)O[C@H]1CO)c1ccncc1	none (no result: HSF-1 act, MITF act, Wnt act, HSF1 inh)
COCC(=O)N(C)C[C@H]1Oc2cc(C#CC(C)(C)O)ccc2S(=O)(=O)N([C@@H](C)CO)C[C@@H]1C	none (no result: HSF-1 act, MITF act, Wnt act, HSF1 inh)
N/C(=N\OC(=O)COc1ccccc1)c1ccccn1	esBAF inh 49, Wnt act 48
COc1cc2cc(NC(C)=O)cc(NCc3ccccc3)c2cc1OC	HSF-1 act 66 (no result: MITF act)
CCCCn1c(SCc2nc3ccccc3s2)nc2cc(S(N)(=O)=O)ccc21	HSF-1 act 75.4 (no result: Wnt act)
COc1ccc(S(=O)(=O)N(C)C[C@@H]2Oc3c(NS(=O)(=O)c4ccc(Cl)cc4)cccc3C(=O)N([C@H](C)CO)C[C@@H]2C)cc1	none (no result: HSF-1 act, MITF act, Wnt act, HSF1 inh)
CCn1nnc(NC(=O)c2ccc(-c3ccccc3[N+](=O)[O-])o2)n1	none
Cc1ccc(N=Cc2nc(-c3ccc(C)cc3)oc2O)cc1	none (no result: esBAF inh)
